Screening data: PubChem, The Scripps Research Institute Molecular Screening Center
LYPLA2 counter – blocks human lysophospholipase 2, a PME1 counter-screen; O95372; recombinant LYPLA2, FP-Rh probe fluorescence polarization; inhibition, % at 5.9 µM; 320,000 compounds, 0.38% hits;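 active = inhibition above the screen-wide mean plus 3 SD, limit set per campaign, cut at about 26% in these data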
LYPLA1 counter – blocks human lysophospholipase 1, a PME1 counter-screen; inhibition, % at 5.9 µM; recombinant LYPLA1, FP-Rh probe fluorescence polarization; AID 2174; 320,000 compounds, 0.16% hits;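 active = inhibition above the mean of all tested compounds plus 3 SD, set per campaign, cut at about 14% in these data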;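 note: inhibitors block serine hydrolase probe labeling of LYPLA1 so polarization falls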
Fam108B inh – blocks mouse Fam108B hydrolase in RBBP9 counter-screen; inhibition, % at 9.51 µM; 300,000 compounds, 0.33% hits; AID 1947; recombinant Fam108B, FP-Rh probe fluorescence polarization;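 active = inhibition above the screen mean inhibition plus 3 SD, computed separately per campaign, cut at about 18% in these data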;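 note: inhibitors lower polarization as less probe binds the enzyme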
PME-1 primary – PME-1 (human) inhibition. Q9Y570. inhibition, % at 5.9 µM. 320,000 compounds, 0.53% hits. recombinant PME-1, FP-Rh probe fluorescence polarization. AID 2130;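 active = inhibition above the campaign mean of all compounds plus 3 SD, cut at about 26% in these data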;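 note: competitive labeling of PME-1 active site by serine hydrolase directed probe; inhibitors block probe labeling so polarization falls and inhibition rises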
Target sequence (Q9Y570 whole entry, looked up): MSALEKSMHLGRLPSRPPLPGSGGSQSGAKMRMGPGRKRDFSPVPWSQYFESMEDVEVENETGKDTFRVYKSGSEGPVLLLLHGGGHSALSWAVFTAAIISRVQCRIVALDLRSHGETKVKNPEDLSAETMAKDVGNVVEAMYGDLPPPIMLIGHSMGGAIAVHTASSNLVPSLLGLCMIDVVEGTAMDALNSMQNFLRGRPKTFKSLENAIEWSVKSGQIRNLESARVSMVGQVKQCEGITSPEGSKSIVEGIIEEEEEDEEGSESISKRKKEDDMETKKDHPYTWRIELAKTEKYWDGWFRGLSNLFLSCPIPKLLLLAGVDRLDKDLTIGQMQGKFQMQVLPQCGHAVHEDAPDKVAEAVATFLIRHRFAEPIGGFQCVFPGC
GSTO1 inh – GSTO1 inhibition, counter-screen for RBBP9 inhibitors; 300,000 compounds, 1.1% hits; P78417; AID 1974; inhibition, % at 5.96 µM; recombinant GSTO1, activity-based probe fluorescence polarization;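 active = inhibition above the campaign mean inhibition plus 3 SD, cut at about 35% in these data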
Target sequence (P78417 whole entry, looked up): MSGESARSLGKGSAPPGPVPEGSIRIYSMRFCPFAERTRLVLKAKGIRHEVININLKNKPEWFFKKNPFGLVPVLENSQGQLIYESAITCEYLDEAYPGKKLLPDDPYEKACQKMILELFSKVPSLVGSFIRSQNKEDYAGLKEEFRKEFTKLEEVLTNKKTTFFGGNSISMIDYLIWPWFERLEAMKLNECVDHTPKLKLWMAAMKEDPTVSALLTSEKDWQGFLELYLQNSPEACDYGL
PAD4 FP inh – PAD4 (human) enzyme inhibition | inhibition, % at 6.36 µM | 330,000 compounds, 0.41% hits | recombinant PAD4, RCA probe fluorescence polarization | AID 485272;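 active = percent inhibition above a cutoff equal to the mean of all tested compounds plus 3 SD, cut at about 15% in these data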
GSTO1 inh conf – confirmation of human GSTO1 inhibitors | shares compounds with GSTO1 inh | recombinant GSTO1, probe fluorescence polarization | inhibition, % at 5.96 µM | 2,400 compounds, 54% hits;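 active = inhibition above the primary screen's cutoff, its mean inhibition plus 3 SD, cut at about 35% in these data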;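 note: loss of polarization as inhibitors block binding of rhodamine sulfonate ester activity probe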
GSTO1 recomb ABPP – blocks recombinant human glutathione S-transferase omega 1. 130 compounds, 30% hits. shares compounds with GSTO1 inh. inhibition, % at 1 µM. recombinant GSTO1, gel ABPP SE-Rh probe fluorescence;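 active = inhibition of the enzyme GSTO1 above about 75%, limit read from the data; inactive = inhibition below that limit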
Numbers stand for hits; - = inactive; . = no result given. Only some compounds are listed: those with a hit (about 1.8% of all), similar ones and a draw of the others.

SMILES | LYPLA2 counter | LYPLA1 counter | Fam108B inh | PME-1 primary | GSTO1 inh | PAD4 FP inh | GSTO1 inh conf | others
O=C(Nc1cc(Cl)ccc1N1CCOCC1)c1ccc(N2CCCCC2)c([N+](=O)[O-])c1 | - | - | - | - | - | - | .
C#CCOCCOCCOCCNc1nc(N2CCOCC2)nc(N2CCN(C(=O)CCCCCCCCCCNC(=O)[C@@H]([C@H](C)CC)n3cc(CCCCCN)nn3)CC2)n1 | - | - | - | - | - | - | .
O=C(N/N=C/c1ccc(OCc2ccc(F)cc2)cc1)c1ccccc1 | - | - | - | - | - | - | .
Cn1c(NC(=O)c2ccc(Cl)cc2)c(-c2ccccn2)c(=O)c2ccccc21 | - | - | - | - | 44.0 | - | -
COc1cc(C[C@@H](CO)[C@H](CO)Cc2ccc(O)c(OC)c2)ccc1O | - | - | - | - | - | - | .
CC(C)C1=CC2=CCC3C(C)(C(=O)O)CCCC3(C)C2CC1 (stereo not given) (tested in a mixture with another compound) | - | - | - | - | 39 | - | -
CCOc1ccc(Cc2nnc(SCC(=O)c3ccc(OC)cc3)o2)cc1 | - | - | - | - | - | - | .
COc1ccc2c(c1OC)C(=O)OC2C1c2c(cc3c(c2OC)OCO3)CCN1C (stereo not given) | - | - | - | - | - | - | .
Cc1cccc(NS(=O)(=O)c2ccc3oc(=O)ccc3c2)c1C | - | - | - | - | - | - | .
Cc1ccc(S(=O)(=O)N(CC2CO2)c2ccccc2[N+](=O)[O-])cc1 (stereo not given) | - | - | - | - | 77.6 | - | 92.8 | GSTO1 recomb ABPP=-
Cc1ccc(N=Cc2cccc(O)c2O)c(C)c1 | - | - | - | - | 85.0 | - | -
N#C/C(=C\c1ccc(O)c(O)c1)C(=O)Nc1cccc2ncccc12 | - | - | - | 28 | 56 | - | -
COc1ccc(O)c(C(=O)C2c3ccccc3C(=O)N2c2ccc(C)cc2)c1 (stereo not given) | - | - | - | - | 62 | - | -
CCOC(=O)c1ccc(N2C(=O)CC(N3CCC(Nc4ccc(F)cc4)CC3)C2=O)cc1 (stereo not given) | - | - | - | - | - | - | .
CCn1c(-c2ccccn2)nc2cc(S(=O)(=O)N(C)C)ccc21 | - | - | - | - | - | - | .
CCOC(=O)c1c(NC(=O)CCl)sc(CN(C)C)c1-c1ccccc1 | - | - | - | - | 76.5 | - | 90.7
COc1ccc(N(C(=O)CCl)C(C(=O)NCCc2ccccc2)c2cccs2)cc1 (stereo not given) | - | - | - | - | 93 | - | 98 | GSTO1 recomb ABPP=94
CCC(C)C(=O)Nc1cc(C(=O)OC)ccc1C(=O)OC (stereo not given) | - | - | - | - | - | - | .
Cc1cc(C(=O)CCl)c(C)n1CCc1ccccc1 | - | - | - | - | 79 | - | 97
CC(=O)Nc1ccc(NC(=O)c2ccc(N(C)S(=O)(=O)c3ccc(C)cc3)cc2)cc1 | - | - | - | - | - | - | .
O=C(Nc1nc(-c2ccccn2)cs1)c1cc2ccccc2o1 | - | - | - | - | 48 | - | 39
Cc1ccccc1N=Cc1cccc(O)c1O | - | - | - | - | 69.6 | - | -
NC1=NC(=O)/C(=C\c2ccco2)S1 | - | - | - | - | 41 | - | -
O=C(N[C@@H](Cc1ccccc1)C(=O)O)c1ccc(C(F)(F)F)cc1 | - | - | - | - | - | - | .
c1coc(-c2nc3ccccc3nc2-c2ccco2)c1 | - | - | - | - | 62 | - | 61
SMILES | LYPLA2 counter | LYPLA1 counter | Fam108B inh | PME-1 primary | GSTO1 inh | PAD4 FP inh | GSTO1 inh conf | others
COc1ccc(OC)c(CN2CCN(C(=O)c3ccc(S(=O)(=O)Nc4ccccc4F)cc3)CC2)c1 | - | - | . | - | . | - | .
O=C1/C(=N\S(=O)(=O)c2cccs2)C([n+]2ccc(CCCc3ccccc3)cc2)=C([O-])c2ccccc21 | - | - | - | - | 78.8 | - | 84.4
COCCCN(C(=O)CCOc1ccc(C)cc1)c1c(N)n(Cc2ccccc2)c(=O)[nH]c1=O | - | - | - | - | - | - | .
O=C(Nc1n[nH]c(C(F)(F)F)n1)C1CC1 | - | - | - | - | - | - | .
O=C(Nn1cnnc1)c1ccccc1Cl | - | - | - | - | - | - | .
N/C(=N/OC(=O)c1ccccc1Cl)c1ncc([N+](=O)[O-])s1 | - | - | - | - | 47 | - | -
COc1ccc(C(=O)CSc2nnc(Cc3ccccc3)o2)cc1 | - | - | - | - | 38 | - | -
Cc1ccc(NC2CCCN(C(=O)c3ccc4[nH]ccc4c3)C2)cc1C (stereo not given) | - | - | - | - | - | - | .
Cc1ccc(NC(=O)c2ccc([N+](=O)[O-])s2)cc1S(=O)(=O)N1CCOCC1 | . | . | . | . | . | - | .
O=[N+]([O-])c1ccccc1S(=O)(=O)N(CC1CO1)c1ccccc1 (stereo not given) | - | - | - | - | 98.4 | - | 99.7 | GSTO1 recomb ABPP=-
COCCn1c(SCC(=O)N2CCOCC2)nnc1-c1ccco1 | - | - | - | - | - | - | .
CCC1CCCCN1C(=O)C(=O)c1cn(CC(=O)N(CC)CC)c2ccccc12 (stereo not given) | - | - | - | - | 39.7 | - | -
Oc1ccc(-c2csc(Nc3cccc4ccccc34)n2)cc1O | - | - | - | - | 62 | - | -
Cc1ccc(S(=O)(=O)Oc2ccc(C3C4=C(CCCC4=O)N(CCC(=O)O)C4=C3C(=O)CCC4)cc2Cl)cc1 | - | - | - | - | 62 | - | 61
CC(=O)NCc1cccc(CNC(C)=O)n1 | - | - | - | - | - | - | .
O=C(CN(c1cccc([N+](=O)[O-])c1)S(=O)(=O)c1ccccc1)N(Cc1ccccc1)Cc1ccccc1 | - | - | - | - | - | - | .
O=C(CSc1nnc(CNc2ccccc2)o1)c1ccc2c(c1)OCCO2 | - | - | - | - | 40.2 | - | -
CC1=Nc2cc(C(=O)N3CCCC3)ccc2Sc2ccc(C)cc21 | - | - | - | - | - | - | .
O=C(NC1CC1)c1ccc(-n2cccc2)cc1 | - | - | - | - | - | - | .
Oc1ccccc1Oc1ncc(Br)c(Cl)n1 | - | - | - | - | 49 | - | -
C=C(C)Cn1c(SCC(=O)N/N=C/c2cccc(O)c2)nc2ccccc2c1=O | - | - | - | - | - | - | .
CC(C)(C)c1ccc2c(c1)C(=O)c1ccccc1C2=O | - | - | - | - | - | - | .
COc1ccc(C(OCC2CO2)c2ccc(OC)cc2)cc1 (stereo not given) | - | - | - | - | 82.1 | - | 91.8 | GSTO1 recomb ABPP=-
COCCNC(=O)c1ccc2c(c1)S(=O)(=O)c1cc(Cl)ccc1C2=O | - | - | . | - | . | - | .
COc1cc(/C=N/n2nnnc2N)ccc1OCc1c(C)no[n+]1[O-] | - | - | - | - | - | - | .
CCOC(=O)C1CCCN(S(=O)(=O)c2ccc(Br)s2)C1 (stereo not given) | - | - | - | - | - | - | .
O=C(NCc1ccc2c(c1)OCO2)c1nnc(Cc2ccc(Cl)cc2)o1 | - | - | - | - | 59 | - | -
O=C1NC[C@@H](c2ccccc2)OC(=O)[C@H](Cc2ccc(F)cc2)C/C=C\C[C@@H]1CC(=O)N(CCO)Cc1ccccc1 | . | . | . | . | . | - | .
